Assay [1] is described as follows: anti-His antibody binders, primary screen, artefact control for SMM control protein annotation, biochemical, small-molecule microarray, 635 nm fluorescence (AID 1128).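 Also: score merges feature fluorescence with signal-to-noise for each printed compound spot.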 The settings on record: anti-His Alexa647 antibody binding, higher = more signal.
Assay [2] concerns Human papillomavirus type 1a E7 protein (residues 1-88). Nature of the assay: HPV1a E7 small-molecule binders, primary screen, biochemical, small-molecule microarray, residues 1-88, 635 nm (AID 1129). The settings on record: small-molecule microarray binding, fluorescence 635 nm; higher = more signal.
Assay [3] addresses Focal adhesion kinase 1 (Homo sapiens) (UniProt Q05397). Nature of the assay: small-molecule microarray binders of FAK, primary screen, biochemical, 635/667 nm fluorescence, BSA, DTT (AID 1130).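 Also: composite of spot emission at 667 nm and signal to noise over triplicate slides.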 The settings on record: PTK2 binding, 635 nm fluorescence, higher = more signal.
Assay [4] has as its system Fibrinogen (Alexa647-labelled). Nature of the assay: fibrinogen binders on compound microarrays, profiling panel, artefact control for SMM control-protein annotation, biochemical, small-molecule microarray, 635/667 nm fluorescence (AID 1131).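 Also: z-score merges 667 nm fluorescence with per-spot signal-to-noise over triplicate slides.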 The settings on record: fibrinogen-A647 binding fluorescence, higher = more signal.
For assay [5], the target named is Follistatin (Homo sapiens) (UniProt P19883). Kind of assay: follistatin binders on small-molecule microarrays, primary screen, biochemical, small-molecule microarray, 635/667 nm fluorescence (AID 1132). The settings on record: FST binding, 635 nm fluorescence, higher = more signal.
Chain of Follistatin (Homo sapiens) (P19883 whole entry, looked up): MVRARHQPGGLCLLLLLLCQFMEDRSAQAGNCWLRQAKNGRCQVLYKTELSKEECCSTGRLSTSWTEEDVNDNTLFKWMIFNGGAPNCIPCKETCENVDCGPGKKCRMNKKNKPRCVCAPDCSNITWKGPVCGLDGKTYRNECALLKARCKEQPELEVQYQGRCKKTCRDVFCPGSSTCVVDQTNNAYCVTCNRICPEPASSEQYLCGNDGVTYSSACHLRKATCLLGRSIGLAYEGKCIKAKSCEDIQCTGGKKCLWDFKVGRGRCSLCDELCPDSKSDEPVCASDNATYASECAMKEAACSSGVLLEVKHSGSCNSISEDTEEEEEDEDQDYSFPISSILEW
Assay [6] concerns the target Fibroblast growth factor 2 (Homo sapiens) (UniProt P09038). Nature of the assay: FGF2 binders on small-molecule microarrays, primary screen, biochemical, small-molecule microarray, 635/667 nm fluorescence (AID 1133). The settings on record: small-molecule microarray binding, FGF2, fluorescence 635/667; higher = more signal.
Assay [7] in a line: mitochondrial membrane potential change in A549 cells, profiling panel, cell-based, JC-1 fluorescence, basal, 24 h, 100 nL (AID 1138).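 Also: A549 lung adenocarcinoma cells under basal conditions with no added stimulus; test concentration not given here.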 The settings on record: higher = more signal.
Assay [8] concerns Lefty1. Kind of assay: Lefty1 binders on small-molecule microarrays, primary screen, biochemical, small-molecule microarray, 635/667 nm fluorescence (AID 1139). The settings on record: small-molecule microarray binding, fluorescence 635/667; higher = more signal.
Assay [9] has as its system wheat germ agglutinin (Triticum aestivum), Alexa647-labelled. Kind of assay: wheat germ agglutinin binders on compound microarrays, profiling panel, artefact control for SMM control-protein annotation, biochemical, small-molecule microarray, 635/667 nm fluorescence (AID 1140).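 Also: score merges 667 nm feature emission with signal to noise over triplicate slides.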 The settings on record: WGA-A647 binding, 635 nm fluorescence, higher = more signal.
In assay [10] the target is Luciferin 4-monooxygenase (Photinus pyralis) (UniProt P08659). Kind of assay: firefly luciferase enzyme inhibitors, primary screen, biochemical, luminescence, purified enzyme, 2006 set (AID 1141).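 Also: cell-free assay with purified firefly luciferase at 100 ng per well in PBS; test concentration not given here.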 The settings on record: SteadyGlo luminescence, 30 min, higher = more signal, called active from +8 up or from −8 down.
Chain of Luciferin 4-monooxygenase (Photinus pyralis) (P08659 whole entry, looked up): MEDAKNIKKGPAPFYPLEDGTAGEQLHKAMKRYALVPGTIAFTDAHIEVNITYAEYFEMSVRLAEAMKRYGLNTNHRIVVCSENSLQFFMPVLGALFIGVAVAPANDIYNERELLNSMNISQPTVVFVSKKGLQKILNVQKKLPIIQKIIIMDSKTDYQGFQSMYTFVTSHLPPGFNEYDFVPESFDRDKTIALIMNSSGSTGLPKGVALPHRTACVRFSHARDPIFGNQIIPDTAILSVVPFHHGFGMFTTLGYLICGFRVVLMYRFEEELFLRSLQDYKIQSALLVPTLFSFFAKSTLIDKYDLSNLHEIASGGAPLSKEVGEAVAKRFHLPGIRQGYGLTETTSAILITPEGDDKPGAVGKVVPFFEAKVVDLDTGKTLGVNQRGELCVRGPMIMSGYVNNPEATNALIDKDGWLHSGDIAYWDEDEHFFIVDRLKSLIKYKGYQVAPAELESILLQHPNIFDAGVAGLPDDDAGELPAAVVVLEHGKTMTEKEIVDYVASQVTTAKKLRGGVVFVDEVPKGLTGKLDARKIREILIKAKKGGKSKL
In assay [11] the test system is Wnt5a (protein binding on small-molecule microarray). Nature of the assay: Wnt5a binders on small-molecule microarray, primary screen, biophysical, 635/667 nm fluorescence (AID 1142).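 Also: fluorescence read at 667 nm with signal to noise per printed feature.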 The settings on record: 635 nm fluorescence, higher = more signal.
A short description of assay [12]: cell viability in Huh7 cells, primary screen, cytotoxicity control for HCV replication inhibitor project, CellTiter-Glo luminescence, basal, 48 h (AID 1143).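 Also: Huh7 hepatoma cells carrying a hepatitis C replication reporter with no stimulus; test concentration not given here.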 The settings on record: Huh7 HCV replicon, higher = more signal, called active from +8 up or from −8 down. In general terms: In ATP-based viability assays light output follows the ATP content of the culture.
Assay [13] is described as follows: P. aeruginosa biofilm formation inhibitors, primary screen, PAO1 strain, BacTiter-Glo luminescence, LB-PBS (AID 1144). The settings on record: 12 h, higher = more signal.
The nature of assay [14]: CREB reporter modulators without forskolin, primary screen, cell-based, PC12, CRE-LacZ reporter, unstimulated (AID 1145). The settings on record: no forskolin, luminescence, 4.5 h, higher = more signal, called active from +8 up or from −8 down.
Assay [15] is described as follows: CREB reporter modulators under forskolin, primary screen, cell-based, PC12, CRE-LacZ reporter, forskolin-stimulated (AID 1146).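 Also: PC12 cells with 6xCRE LacZ reporter stimulated by forskolin 10 µM; beta-galactosidase reporter signal reflecting CREB driven transcription.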 The settings on record: luminescence, 4.5 h, higher = more signal, called active from +8 up or from −8 down.
Assay [16] deals with Streptavidin (Streptomyces avidinii) (UniProt P22629). Kind of assay: streptavidin binders on small-molecule microarray, primary screen, artefact control for SMM compound annotation, biophysical, 635/667 nm fluorescence (AID 1147).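 Also: signal reflects streptavidin binding to arrayed compounds as a control protein.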 The settings on record: streptavidin binding, higher = more signal.
Chain of Streptavidin (Streptomyces avidinii) (P22629 whole entry, looked up): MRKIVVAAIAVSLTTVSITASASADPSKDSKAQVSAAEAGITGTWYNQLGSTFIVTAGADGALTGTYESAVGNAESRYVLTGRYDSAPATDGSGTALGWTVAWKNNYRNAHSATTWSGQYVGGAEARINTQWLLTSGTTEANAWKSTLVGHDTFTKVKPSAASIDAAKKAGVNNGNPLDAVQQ
Assay [17] in a line: small-molecule binders of probe aInhba, primary screen, biochemical, small-molecule microarray, 635/667 nm fluorescence (AID 1148).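 Also: score merges 667nm spot fluorescence with signal-to-noise for antibody binding to printed compounds.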 The settings on record: higher = more signal.
The target of assay [18] is Torsin-1A (Homo sapiens) (UniProt O14656). Kind of assay: torsin A binders from cell lysate, primary screen, small-molecule microarray, wild-type, 635/667 nm (AID 1149). The settings on record: COS7 hTOR1A-WT lysate, 635 nm fluorescence, higher = more signal.
Chain of Torsin-1A (Homo sapiens) (O14656 whole entry, looked up): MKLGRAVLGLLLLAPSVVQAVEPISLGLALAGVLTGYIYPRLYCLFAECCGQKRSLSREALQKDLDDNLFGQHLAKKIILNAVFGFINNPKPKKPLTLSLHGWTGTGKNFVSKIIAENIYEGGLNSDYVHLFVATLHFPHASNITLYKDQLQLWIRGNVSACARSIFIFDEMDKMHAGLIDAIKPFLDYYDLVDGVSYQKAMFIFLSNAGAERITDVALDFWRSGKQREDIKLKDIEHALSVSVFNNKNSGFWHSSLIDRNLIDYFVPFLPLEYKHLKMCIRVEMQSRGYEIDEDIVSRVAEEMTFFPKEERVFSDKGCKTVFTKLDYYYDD
Assay [19] shares this target. Kind of assay: small-molecule binders of mutant TOR1A in lysate, primary screen, cell lysate, small-molecule microarray, COS7 lysate, 635/667 nm fluorescence (AID 1150).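 Also: score pools 667 nm emission and signal to noise measuring lysate protein binding.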 The settings on record: COS7 hTOR1A mutant lysate, 635 nm fluorescence, higher = more signal.
The test system of assay [20] is Sonic hedgehog protein (Shh). Nature of the assay: small-molecule binders of Shh protein, primary screen, biochemical, small-molecule microarray, 635/667 nm fluorescence (AID 1151).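 Also: Shh protein binding to compounds spotted on small-molecule microarray slides; score combines spot fluorescence intensity with signal-to-noise across triplicate slides.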 The settings on record: small-molecule microarray binding, 635 nm fluorescence; higher = more signal.

Where “and” joins values, the source holds several entries; their conditions need not be identical. Identical values can stand only once. Calls of active or inactive are those of the source. Unless noted, no rule for the calls is given here.

Experimental findings from PubChem BioAssay are described below.

Chain of Focal adhesion kinase 1 (Homo sapiens) (Q05397 whole entry, looked up): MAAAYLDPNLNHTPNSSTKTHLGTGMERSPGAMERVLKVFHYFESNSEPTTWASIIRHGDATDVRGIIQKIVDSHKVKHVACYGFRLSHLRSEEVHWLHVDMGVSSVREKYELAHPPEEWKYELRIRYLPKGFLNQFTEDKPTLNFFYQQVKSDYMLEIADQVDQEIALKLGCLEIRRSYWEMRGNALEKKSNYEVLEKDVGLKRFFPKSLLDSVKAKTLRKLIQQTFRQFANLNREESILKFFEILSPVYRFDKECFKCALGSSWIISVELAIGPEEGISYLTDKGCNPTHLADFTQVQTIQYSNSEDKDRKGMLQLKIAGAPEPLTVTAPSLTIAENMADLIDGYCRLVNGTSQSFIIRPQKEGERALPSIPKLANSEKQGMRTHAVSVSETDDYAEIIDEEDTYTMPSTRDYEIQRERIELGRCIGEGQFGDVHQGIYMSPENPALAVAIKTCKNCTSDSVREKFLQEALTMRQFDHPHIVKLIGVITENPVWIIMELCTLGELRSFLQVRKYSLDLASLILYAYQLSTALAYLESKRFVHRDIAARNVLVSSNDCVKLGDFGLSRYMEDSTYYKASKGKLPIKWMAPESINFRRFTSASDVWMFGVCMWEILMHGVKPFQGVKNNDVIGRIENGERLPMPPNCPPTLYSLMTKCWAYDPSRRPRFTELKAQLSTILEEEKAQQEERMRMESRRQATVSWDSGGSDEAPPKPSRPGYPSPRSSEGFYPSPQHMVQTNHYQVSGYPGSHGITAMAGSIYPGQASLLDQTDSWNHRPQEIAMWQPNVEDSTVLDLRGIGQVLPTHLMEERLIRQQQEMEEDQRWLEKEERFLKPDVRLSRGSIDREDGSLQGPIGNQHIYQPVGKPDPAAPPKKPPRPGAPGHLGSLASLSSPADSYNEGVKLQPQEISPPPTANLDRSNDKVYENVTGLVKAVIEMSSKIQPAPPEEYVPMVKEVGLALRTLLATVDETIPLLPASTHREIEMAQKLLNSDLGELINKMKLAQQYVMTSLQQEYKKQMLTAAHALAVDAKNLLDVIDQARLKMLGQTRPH
Chain of Fibroblast growth factor 2 (Homo sapiens) (P09038 whole entry, looked up): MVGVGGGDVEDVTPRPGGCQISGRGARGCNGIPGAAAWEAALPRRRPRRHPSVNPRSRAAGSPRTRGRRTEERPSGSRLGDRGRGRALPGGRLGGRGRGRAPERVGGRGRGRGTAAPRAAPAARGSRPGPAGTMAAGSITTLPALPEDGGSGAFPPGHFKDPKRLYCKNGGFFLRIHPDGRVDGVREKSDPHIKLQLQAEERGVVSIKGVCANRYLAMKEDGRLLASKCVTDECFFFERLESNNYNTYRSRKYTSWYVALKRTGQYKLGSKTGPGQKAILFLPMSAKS

With `C[C@@H]1CC[C@H]2C(=O)N3[C@@H](CC[C@@H](C)[C@@H]3c3ccc(-c4ccco4)cc3)C(=O)N2[C@H]1c1ccc(-c2ccco2)cc1`, the composite z-score in assay [1] was 2.61 and 1.86; in assay [2], 1.22 and 0.674; in assay [3] it was 1.68 and -0.333; in assay [4], 1.01 and 0.912; in [5], 1.35 and 1.45; in [6], 0.882 and 1.36. For the same molecule, the composite z-score in assay [8] is 1.24 and 1.32; in assay [9], 1.22 and 1.11; in assay [11], 0.178 and 0.544; in assay [16], 1.33 and 2.14; in [17], 0.0006 and 0.0895; in assay [18], 0.967 and 2.1. The composite z-score in assay [19] is 0.411 and 1.47; in assay [20] it was 1.44 and 1.19. Further, the z-score in [7] is -0.764 and -0.575; in assay [10], -2.93 (inactive) and -6.15 (inactive); in [12] it was 0.234 (inactive) and 0.563 (inactive); in assay [13] it was 0.598 (inactive); in assay [14] it was -0.165 (inactive) and 0.651 (inactive); in assay [15] it was 0.371 (inactive) and -0.248 (inactive).

As for `CCCCN1CC=CC23O[C@@H]4C=CCCOC(=O)C4[C@H]2C(=O)N(C(C)CO)[C@@H]3C1=O` (stereo not given in full), the composite z-score was 2.27 and -0.329 in assay [1]; -0.461 and -0.54 in [2]; -0.293 and -0.0655 in assay [3]; -1.04 and -0.749 in assay [4]; -0.546 and 0.101 in [5]; -0.579 and -0.63 in assay [6]. Moreover, the composite z-score in assay [8] is -0.222 and 0.172; in [9], -0.558 and -0.281; in assay [11], -0.296 and 0.339; in assay [16], -1.23 and -0.178; in [17] it was -0.143 and 0.201; in [18] it was 0.234 and -0.131. Also, the composite z-score was 0.234 and 0.148 in assay [19]; 0.173 and 0.798 in [20]. In addition, the z-score in assay [7] is -0.224 and -0.725; in assay [10], -0.0385 (inactive) and -0.213 (inactive); in [12] it was 0.161 (inactive) and -0.214 (inactive); in assay [13], 0.781 (inactive) and 1.82 (inactive); in assay [14], -0.216 (inactive) and -0.204 (inactive); in assay [15], 0.405 (inactive) and -0.764 (inactive).

Turning to `C=CCN(CCCC)C(=O)C(c1cccs1)N(C(=O)/C=C\C(=O)O)c1c(Cl)cccc1CO` (stereo not given), the composite z-score is -0.71 and -0.792 in assay [1]; -0.925 and -1.1 in assay [2]; -0.859 and 1.27 in [3]; -2.84 and -3.52 in assay [4]; -2.44 and -1.69 in assay [5]; -2.72 and -1.18 in assay [6]. The composite z-score in assay [8] is -2.81 and -2.2; in assay [9] it was -0.178 and -0.7; in assay [11], -1.57 and -1.27; in assay [16] it was -1.55 and -0.309; in [17] it was -0.38 and -0.186; in assay [18] it was -4.75 and -2.7. The composite z-score in [19] is -3.62 and -2.89; in [20], -1.48 and -1.63. The z-score in assay [7] was -0.107 and -0.132; in assay [10], 1.01 (inactive) and 0.833 (inactive); in assay [12], 0.665 (inactive) and 0.504 (inactive); in assay [13] it was -0.428 (inactive) and 0.0609 (inactive); in [14], -0.761 (inactive) and 0.329 (inactive); in assay [15], 0.325 (inactive) and -0.167 (inactive).

In the case of `CC(CO)N1C(=O)[C@@H]2C3C(=O)OCCC=C[C@H]3OC23C=CCN(C(C)(C)C)C(=O)[C@@H]13` (stereo not given in full), the composite z-score was -2.03 and 0.11 in [1]; -1.08 and -0.0333 in assay [2]; -0.0802 and -0.371 in assay [3]; -1.65 and -0.445 in assay [4]; -1.1 and -0.0304 in assay [5]; -0.325 and -0.263 in assay [6]. The composite z-score in assay [8] was -1.08 and 0.542; in [9], -2.85 and 0.0101; in assay [11] it was -0.221 and 0.386; in [16] it was -1.5 and -0.476; in assay [17], -0.206 and 0.188; in [18], -0.0147 and 0.756. For the same molecule, the composite z-score was -0.0948 and 0.346 in [19]; 0.0735 and 0.915 in assay [20]. Also, the z-score was -0.619 and -0.394 in [7]; -0.685 (inactive) and -0.146 (inactive) in assay [10]; 1.18 (inactive) and -0.0534 (inactive) in [12]; 1.02 (inactive) and 1.16 (inactive) in assay [13]; -0.0859 (inactive) and -0.903 (inactive) in [14]; -0.596 (inactive) and 0.158 (inactive) in assay [15].
